PLK1 PBD block: inhibitors of human PLK1 polo-box domain binding; P53350; Plk1 PBD binding of FITC phosphopeptide, fluorescence polarization; Potency, µM, inactives show max response, negative = inhibition, usual class: inhibitors; 360,000 compounds, 2.8% hits; AID 720504; note: series mostly up to about 57 µM; % is set by controls: 0 for no effect and ±100 for the full control effect; nearly all actives have a fitted effect of over 65% in size
BAZ2B block: BAZ2B (human) inhibition. Q9UIF8. AlphaScreen BAZ2B-H3K14Ac peptide displacement. Potency, µM (doses to about 114 µM), inactives show at the top dose activity change, negative = inhibition, actives largely listed as inhibitors. 360,000 compounds, 4.4% hits. AID 504333; note: % is set by controls: 0 for no effect and ±100 for the full control effect; nearly all actives have a fitted effect of over 60% in size
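Complex of BAZ2B and biotin-H3K14Ac (50 nM apiece) forms over 30 min at RT, then faces library compounds up to 110 uM for another 30 min; AlphaScreen beads added, 20 min dark incubation, luminescence read.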
G9a inh: inhibitors of human histone lysine methyltransferase G9a. Q96KQ7. G9a H3K9 monomethylation, AlphaScreen, 2 h. Potency, µM (doses to about 102 µM), for the others: at the highest dose activity, negative = inhibition, usual class: inhibitors. 350,000 compounds, 8.8% hits. AID 504332; note: % is set by controls: 0 for no effect and ±100 for the full control effect; nearly all actives have a fitted effect of over 75% in size
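Step 1: enzyme (final 20 nM) with compound, 15 min RT. Step 2: substrate peptide 500 nM and SAM 20 uM, 2 h RT. Step 3: anti-H3K9me1 antibody and AlphaScreen beads, 10 min, then plate read.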
HP1b chromo inh: inhibitors of HP1-beta chromodomain binding to methylated histone tails; AID 540317; AlphaScreen HP1-beta / biotin-H3K9me3 peptide binding; P83916; 390,000 compounds, 0.56% hits; Potency, µM (titrated, usually from 114 µM), inactives show at the top dose activity change, negative = inhibition, most hits filed as inhibitors; note: nearly all actives have a fitted effect of over 70% in size
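HP1-beta protein (50 nM final) preincubated 30 min at room temperature with biotinylated H3(1-18)K9me3 peptide (50 nM) in PBS pH 7.4, 0.01% Tween-20, then compound added for 30 min. AlphaScreen streptavidin donor/nickel chelate acceptor beads (10 ug/mL final), 30 min dark, luminescence read.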
JMJD2A Tudor inh: blocks the human JMJD2A Tudor domain | AlphaScreen JMJD2A-Tudor / H3K4me3 peptide binding | Potency, µM (titrated, usually from 114 µM), for inactives: top-dose activity change, negative = inhibition, actives largely listed as inhibitors | AID 504339 | 390,000 compounds, 4.4% hits; note: % is set by controls: 0 for no effect and ±100 for the full control effect; nearly all actives have a fitted effect of over 50% in size
Sfp inh: blocks B. subtilis Sfp PPTase activity; Biochemical Sfp PPTase activity, qHTS; Q9F4F7; 310,000 compounds, 3.5% hits; Potency, µM, for inactives: largest response in the series, negative = inhibition, actives largely listed as inhibitors;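 note: the enzyme is Sfp with the accession as filed and its product quenches rhodamine fluorescence; 0% = enzyme reaction without inhibitor and -100% = no enzyme wells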
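Fluorescence-quenching assay with 15 nM Sfp, 5 uM rhodamine-CoA and 12.5 uM BHQ-2-labelled ybbR peptide in pH 7.6 Hepes/MgCl2 buffer. Enzyme was pre-incubated with compound for 15 min at room temperature. Rate was taken from the 30-min fluorescence change (525/598 nm).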
* marks the source's active call; other numbers are inactive results; ? = inconclusive; . = no result given; [ ] = dose if it differs, or a comment. The list is not random: actives were taken first. Their share in the collection is about 12%. Calls come from the whole dose curve; as a rule, active = well fitted curve in the direction sought with a large enough effect; inconclusive = small, poorly fitted or top-dose-only effect, or another doubt; inactive = no such curve, though single readings can be large; an effect the other way counts as inactive or inconclusive. Potency is the fitted concentration of half-maximal effect.

SMILES	PLK1 PBD block	BAZ2B block	G9a inh	HP1b chromo inh	JMJD2A Tudor inh	Sfp inh
COc1ccc(N=C2C(=Nc3ccc(OC)cc3)N(c3ccc(OC)cc3)C(=S)N2C)cc1	-5.2%	2.82µM*	5.01µM*	7.08µM*	8.91µM*	10.0%
OC[C@H]1NC[C@@H](O)[C@@H](O)[C@@H]1O	.	.	.	.	.	-15.4%
Cc1ccc(OCC(=O)N2CCC(N3CCCCCC3)CC2)cc1	0.5%	56.2µM*	?	-45.6%	6.31µM*	-4.3%
CCC1(C)Cc2nc3sc(C(=O)O)c(N)c3cc2CO1 (stereo not given)	-6.2%	-0.4%	3.55µM*	24.3%	50.1µM*	28.2µM*
COc1ccccc1CNC(=O)C1=CCN(S(=O)(=O)c2ccc(C)cc2)CC1	-15.3%	-12.9%	50.1µM*	18.6%	-15.6%	4.9%
C[C@@H]1NC(=O)N(CCCn2ccnc2)C1=O	-7.9%	50.1µM*	11.8%	15.5%	-28.4%	15.4%
NS(=O)(=O)c1ccc(NC2=CC(c3ccc([N+](=O)[O-])cc3)N(c3ccc(S(N)(=O)=O)cc3)C2=O)cc1 (stereo not given)	-19.9%	?	22.4µM*	2.0%	-32.1%	11.2µM*
Cc1c(CC(=O)O)c(=O)oc2c(C)c(OCc3ccccc3Br)ccc12	-26.3%	50.1µM*	-10.4%	27.4%	?	2.2%
CCOc1cc2[nH]c(=O)n(Cc3ccc(C(=O)N4CCN(c5ccccc5)CC4)cc3)c(=O)c2cc1OCC	.	-28.7%	1.0%[59 µM]	19.2%	-29.7%	.
COc1ccc(-c2cnc(C(N)=O)c(=O)[nH]2)cc1	-22.0%	.	.	.	.	.
C#CCSc1nc2ccccc2c(=O)n1CC=C	.	.	.	19.6%[57 µM]	16.9%[57.1 µM]	.
NC(=S)NCCCC(N)C(=O)O (stereo not given)	.	.	8.91µM*	.	.	.
Cc1ccc(C(=O)OCC(=O)N2CCCCCC2)c(O)c1	-11.9%	3.3%	29.0%[12.7 µM]	32.1%	2.0%	.
CCOC(=O)c1ccc(NC(=O)C2=C(C)C(=O)OC23CCN(C(C)=O)CC3)cc1	.	0.3%	6.5%[59 µM]	27.8%	-13.2%	.
CC1=CC(=NOC(=O)/C=C/c2ccccc2)C=C(C)C1=O	18.9µM*	12.6µM*	29.7%[0.501 µM]	-21.2%	-27.1%	-18.9%
CN(CC(=O)NCc1ccccn1)S(=O)(=O)c1ccc(F)cc1	-23.4%	5.0%	26.4%	47.6%	1.1%	7.0%
COc1ccc(C2C(C(C)=O)=C(O)C(=O)N2C)c(OC)c1 (stereo not given)	-6.4%	-36.6%	44.7µM*	19.5%	?	-8.7%
CC(=O)NC(C)C(=O)OCC(=O)Nc1ccc(Br)cc1 (stereo not given)	0.9%	-7.6%	1.7%	47.9%	44.4%	7.4%
CC(=O)Nc1ccc(NC(=O)CCCSc2nc3ccccc3[nH]2)cc1	-17.8%	-17.3%	10.1%[12.7 µM]	10.3%	-5.0%	-19.2%
Cc1cc(C)n2nc(SCC(=O)Nc3ccc(F)cc3[N+](=O)[O-])nc2n1	-1.3%	.	.	28.5%	-12.8%	.
CC(=O)Nc1ccc(S(=O)(=O)NCc2ccc3[nH]c(C)cc3c2)cc1	-11.9%	-33.9%	-8.9%[59 µM]	-18.1%	?	1.9%
Cc1cc(C=O)c(C)n1-c1ccc(N2CCCCC2)c([N+](=O)[O-])c1	-2.6%	39.8µM*	12.6µM*	?	35.5µM*	18.4%
COC1(NS(=O)(=O)c2ccc(Br)cc2)C(C)=CC(=O)C=C1C	6.7µM*	-7.5%	?	?	-2.1%	4.3%
Cc1[nH]c2ccccc2c1/C=N/NC(=O)Nc1ccccc1	-1.5%	-13.4%	1.0%	55.0%	-6.7%	15.6%
COc1ccccc1Nc1nc(N)nc(CSc2ncccn2)n1	26.7µM*	6.1%	-3.8%[12.7 µM]	-10.0%	?	12.8%
SMILES	PLK1 PBD block	BAZ2B block	G9a inh	HP1b chromo inh	JMJD2A Tudor inh	Sfp inh
CC(=O)c1c(C)oc2ccc(NS(=O)(=O)c3ccc(C)cc3)cc12	-3.4%	6.7%	26.5%[59 µM]	12.8%	-6.1%	0.8%
CCOC(=O)c1c(N)n(-c2cccc(OC)c2)c2nc3ccccc3nc12	.	-2.7%	-8.1%[59 µM]	32.6%	-2.9%	.
O=C(Cc1csc(NC(=O)Nc2cccc(Cl)c2)n1)NCc1cccnc1	-5.1%	?	35.5µM*	22.6%	-24.1%	.
COc1ccc(NC(=O)CCS(=O)(=O)c2ccc3c(c2)oc(=O)n3C)cc1	?	50.1µM*	8.4%	14.3%	-29.9%	9.0%
CCCCCCn1cc(CN2CC(N3CCSCC3)CS2(=O)=O)nn1 (stereo not given)	0.3%	.	.	.	.	.
COC(=O)c1c(NC(=O)COc2ccc(Cl)cc2)sc2c1CC(C)(C)NC2(C)C	-13.8%	?	.	1.7%	?	56.2µM*
Cc1ccc(SCC(=O)Nc2ccc(F)cc2[N+](=O)[O-])cc1C	-11.1%	12.6µM*	?	50.1µM*	?	-6.6%
O=C(O)C1CCCN1S(=O)(=O)c1cccc(S(=O)(=O)N2CCCC2C(=O)O)c1 (stereo not given)	0.4%	-7.5%	3.16µM*	65.1%	-13.1%	21.7%
C=C[C@@]1(C)CC[C@H](O)[C@H]2C(=O)CCC[C@@H]21	.	.	.	.	.	1.5%
N#Cc1cccc(-c2ccc3ncnc(NCc4ccccc4)c3c2)c1	.	.	3.9%[0.501 µM]	.	.	8.1%
CCc1cnc2c(c1SCC(=O)Nc1ccc(C(=O)OC)cc1)c(=O)n(C)c(=O)n2C	.	3.2%	4.7%[59 µM]	42.8%	-7.8%	.
Cn1cc(-c2nc3cnc(Oc4cccc(Cl)c4)nc3n(CCC#N)c2=O)c2ccccc21	.	.	5.7%[12.7 µM]	.	.	2.1%
COc1cc(C(C)=O)ccc1OCC(=O)N1CCC(Cc2ccccc2)CC1	-6.7%	.	.	.	.	.
Cc1onc(-c2c(F)cccc2Cl)c1C(=O)OCC(=O)NCc1ccccc1	6.1%	11.2%	-11.7%[2.33 µM]	46.7%	5.7%	.
